hERG WT inh = inhibitors of human wildtype KCNH2 potassium channel; AID 720551; activity change, % at 1.84 µM; 340,000 compounds, 0.37% hits; U2OS, BacMam KCNH2, thallium flux FluxOr; active compounds read low;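 active means maximum activity change below -70%; inconclusive means maximum activity change between -70% and -50%; inactive means maximum activity change above -50%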; further: on the % scale 0 is the no-effect control and ±100 the full control effect
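U2OS cells transduced with wild-type KCNH2 virus are loaded with FluxOr dye for 45 min, and thallium flux is measured in kinetic reads before and after stimulation buffer. Rate constants are normalized to DMSO controls.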
KB-V1 MDR tox = kills drug-selected multidrug resistant KB-V1 cells; AID 1347076; 400,000 compounds, 3.4% hits; KB-V1 MDR cells viability, CellTiter-Glo, 72 h; Potency, µM (top dose mostly 46.1 µM), most hits filed as cytotoxic; further: potency means the concentration at half of the fitted maximal effect; on the % scale 0 is the no-effect control and ±100 the full control effect; nearly all actives have a fitted effect of over 60% in size
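KB-V1 MDR subline cells in DMEM (phenol-red free, 10% FBS) exposed to compounds in qHTS concentration series for 72 h at 37 degrees C. Viability read by CellTiter-Glo luminescence; concentration-effect curves fitted after normalization and correction.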
KB-3-1 cytotox = kills parental KB-3-1 adenocarcinoma cells; KB-3-1 viability, CellTiter-Glo ATP luminescence, 72 h; Potency, µM (top dose mostly 46.1 µM), actives largely listed as cytotoxic; 400,000 compounds, 1.4% hits; further: potency means the concentration at half of the fitted maximal effect; on the % scale 0 is the no-effect control and ±100 the full control effect; nearly all actives have a fitted effect of over 60% in size
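KB-3-1 parental drug-naive adenocarcinoma cells in DMEM/10% FBS, incubated 72 h at 37 C with pin-transferred compounds across a concentration series. Viability by CellTiter-Glo luminescence; concentration-response curves fitted after normalization.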
KCNH2 3.1 inh = KCNH2 3.1 (human) potassium channel inhibition | AID 720553 | U2OS KCNH2 3.1, thallium flux FluxOr; active compounds read low | activity change, % (tested at about 1.8 µM) | 340,000 compounds, 0.95% hits;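 active means maximum activity change below -70%; inconclusive means maximum activity change from -70% to -50%; inactive means maximum activity change above -50%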;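 further: thallium influx rate constant from kinetic fluorescence after stimulation buffer; on the % scale 0 is the no-effect control and ±100 the full control effect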
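Thallium flux via FluxOr fluorescence (Red40 quencher, 45 min loading) in U2OS cells virally expressing the KCNH2 3.1 isoform (1.77 x 10^8 /mL virus, overnight at 37 C). Rate constants from 2-min kinetic reads post-stimulation, normalised to positive and negative controls.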
MCF10A rereplic = induces DNA re-replication in MCF 10a normal breast cells. 350,000 compounds, 2.9% hits. MCF 10A DNA re-replication, Hoechst nuclear intensity, 48 h. AID 624296. Potency, µM (top dose mostly 46.1 µM), for the others: at the highest dose activity, positive = re-replication, actives largely listed as activators; further: potency means the concentration at half of the fitted maximal effect; % of control where 0% means no effect; nearly all actives have a fitted effect of over 50% in size
SW480 rereplic = DNA re-replication induction in SW480 cells; SW480 DNA re-replication, Hoechst DNA content imaging, 48 h; Potency, µM (top dose mostly 46.1 µM), for inactives: at the top dose re-replication activation, hits mostly activators; 340,000 compounds, 1.8% hits; AID 624297; further: potency means the concentration at half of the fitted maximal effect; % of control where 0% means no effect; nearly all actives have a fitted effect of over 55% in size
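First, 250 cells per well were seeded. Next, compound or vehicle (23 nL) was pinned in, plates sat 48 hr at 37 C. Finally Hoechst was added for 40 min before fluorescence scanning.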
Active calls of the source: *; i = inactive; ? = inconclusive; nt = no result given; ! = not active in a repeat. In the library only some 7.6% were active in any assay of this set; here they are far more common. Unless noted, the call rests on the fitted dose curve; in most records, active means well fitted curve in the direction sought with a large enough effect; inconclusive means small, poorly fitted or top-dose-only effect, or another doubt; inactive means no such curve, though single readings can be large; an effect the other way counts as inactive or inconclusive.

SMILES	hERG WT inh	KB-V1 MDR tox	KB-3-1 cytotox	KCNH2 3.1 inh	MCF10A rereplic	SW480 rereplic
CCn1cc(CN2CCC(C(=O)Nc3cccc(-c4cccc(F)c4)c3)CC2)cn1	30	nt	nt	-46	0%	2%
O=S(=O)(NCC1OCCc2ccccc21)c1ccc(S(=O)(=O)N2CCOCC2)cc1 (stereo not given)	7	21µM*	i	1	-7%	1%
Clc1ccc(-n2nnnc2-c2ccccc2)cc1	-5	i	i	6	-19%	-2%
OCC1OC(n2cnc3c(NCc4ccco4)ncnc32)C(O)C1O (stereo not given)	-22	?	13µM*!	nt	1µM*	8.2µM*
Cc1[nH]c2ccccc2c1/C=C/c1nc2ccccc2c(=O)[nH]1	-10	?	?	10	23µM*	16µM*
Clc1ccc(-c2cn(-c3ccc(Cl)cc3)c3[n+]2CCCCC3)cc1	-1	i	?	-7	19%	-11%
Cc1csc(CNc2ncnc3ccc(-c4ccc5c(c4)OCCO5)cc23)c1	nt	i	?	nt	?	-3%
CCn1c(=O)cc(SCC(=O)NCc2ccccn2)c2ccccc21	4	i	i	-184*	?	0%
Clc1ccc(SCCCCN2CCNCC2)cc1	4	i	i	-28	2.9µM*	?
CSCCC(NC(=O)c1ccccc1Br)C(=O)NNC(=O)c1ccco1 (stereo not given)	-22	i	i	18	-1%	1%
COCCCNC(=S)N/N=C/c1ccc(OC)c(Br)c1	8	i	i	11	29%	3.3µM*
O=C(NC(=S)Nc1ccc(F)cc1)c1ccc2c(c1)OCCO2	-12	i	13µM*	11	0%	2%
Cc1ccc2nc3c(cc(C(=O)NC4CCCCC4)c(=N)n3C3CCCCC3)c(=O)n2c1	-3	?	?	-17	?	18µM*
Cc1cc(Cl)ccc1OCC(=O)NCCOc1nc(N2CCCCC2)nc(N2CCOCC2)n1	-5	4.1µM*	i	-4	3%	-4%
COc1ccc(-c2csc3nc[nH]c(=O)c23)cc1OC	3	i	i	-7	5%	7%
Cc1ccc2oc(-c3ccc(NC(=O)COc4ccccc4)cc3O)nc2c1	nt	i	?	nt	nt	nt
Cn1c(=NC(=O)COc2ccccc2)sc2ccccc21	-16	i	i	-6	-1%	-1%
CN(C(=O)CSc1nc2ccc(NC(=O)c3cccc(F)c3)cc2s1)c1ccccc1	nt	9.2µM*	?	nt	nt	nt
COC(=O)c1c[nH]c(=S)n1Cc1ccccc1	-2	i	i	4	6%	1%
CCN(Cc1ccc2c(c1)OCCO2)C(=O)CN1C(=O)NC2(CCCCC2)C1=O	-5	18µM*	i	15	-2%	-4%
O=C1C(c2cc(=O)c3ccccc3[nH]2)=C(O)c2ccccc21	4	i	i	nt	?	0%
COc1ccc(C(=O)/C=C/C(=O)N(Cc2ccccc2)C(C(=O)NC2CCCCC2)c2ccncc2)c(O)c1 (stereo not given)	-13	0.92µM*	i	4	1%	19%
Cc1nn2c(N3CCN(C(=O)c4ccco4)CC3)cc(C(C)(C)C)nc2c1-c1ccccc1	-4	18µM*	?	-2	-3%	-6%
CCCNC(=O)COC(=O)c1ccccc1C(=O)c1ccc(Cl)c([N+](=O)[O-])c1	-10	i	?	-3	?	6.5µM*
Cc1ccc(NCCC(=O)c2cccc([N+](=O)[O-])c2)cc1	-4	i	i	-29	6.5µM*	?
C[C@]12c3[nH]c4cc(-c5ccco5)ccc4c3CCN1C(=O)[C@@H](CC(=O)NCCN1CCOCC1)C[C@@H]2C(=O)N1CCOCC1	7	?	i	10	4%	?
CN(C)c1ccc(/C=N/NC(=O)C2COc3ccccc3O2)o1 (stereo not given)	6	i	i	nt	7%	6%

Compound activity: PubChem BioAssay, National Center for Advancing Translational Sciences (NCATS)
